# A selection: hits, their analogues and other compounds. The true share with any hit is near 19%.
# TDP1 cell CPT: qHTS for Inhibitors of human tyrosyl-DNA phosphodiesterase 1 (TDP1): qHTS in cells in presence of CPT | 420,000 tested, 12% active | Potency, µM (highest dose often 46.2 µM), for the others: at the top dose activity change, negative = growth inhibition, usual class: inhibitors | chicken DT40 Tdp1-/-;hTDP1 cells + 20 nM CPT, ATP luminescence, 48 h; also: potency is read from the fitted curve at half-maximal effect; % is scaled to controls: 0 for no effect and ±100 for the full control effect; nearly all actives have a fitted effect of over 55% in size
#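 Chicken DT40 Tdp1-/- cells complemented with human TDP1, 400 cells/well, exposed to compounds plus 20 nM camptothecin for at least 48 h at 37 C; viability read as ATP content by CellTiter-Glo luminescence.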
# SW480 rereplic: A quantitative high throughput screen for small molecules that induce DNA re-replication in SW480 colon adenocarcinoma cells. AID 624297, 2012. Potency, µM (highest dose often 46.1 µM), inactives show at the highest dose re-replication activation, usual class: activators. 340,000 tested, 1.8% active. SW480 DNA re-replication, Hoechst DNA content imaging, 48 h; also: potency is read from the fitted curve at half-maximal effect; % of control where 0% means no effect; nearly all actives have a fitted effect of over 55% in size
#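 SW480 cells exposed to compounds for 48 hr at 37 C, 5% CO2, then Hoechst-stained 40 min. Nuclear DNA content imaged by fluorescence scanning (405 nm excitation, 500-530 nm emission); re-replication scored as increased high-intensity nuclei.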
# TDP1 cell noCPT: qHTS for Inhibitors of human tyrosyl-DNA phosphodiesterase 1 (TDP1): qHTS in cells in absence of CPT. DT40 Tdp1-/- hTDP1 cells, no CPT, ATP luminescence, 48 h. AID 686978, 2013. 420,000 tested, 15% active. Potency, µM (doses to about 46.2 µM), for the others: at the highest dose activity change, negative = growth inhibition, most hits filed as inhibitors; also: potency is read from the fitted curve at half-maximal effect; % is scaled to controls: 0 for no effect and ±100 for the full control effect; nearly all actives have a fitted effect of over 55% in size
#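 Luminescent ATP content (CellTiter-Glo) served as the growth readout. Knockout chicken DT40 cells expressing human TDP1 were exposed to compounds without camptothecin for a minimum 48 hr at 37 °C.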
# IL-1B inflam inh: qHTS for Inhibitors of Inflammasome Signaling: IL-1-beta AlphaLISA Primary Screen; THP-1 LPS/ATP IL-1B secretion, AlphaLISA, 16 h; active compounds read low; 360,000 tested, 4.7% active; activity change, % at 57.5 µM; in the data active = activity change below about -50%; inconclusive = mostly about -30% to -49%; also: % is scaled to controls: 0 for no effect and ±100 for the full control effect
#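 THP-1 cells pretreated 1 hr with compounds (up to 57.5 uM final), then stimulated with LPS (250 ng/mL final) plus ATP (1.25 mM final); secreted IL-1B measured by AlphaLISA after 16 hr, decreased signal indicating inhibition.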
# MCF10A rereplic: A quantitative high throughput screen for small molecules that induce DNA re-replication in MCF 10a normal breast cells | Potency, µM (highest dose often 46.1 µM), for inactives: at the highest dose activity, positive = re-replication, most hits filed as activators | 350,000 tested, 2.9% active | AID 624296, 2012 | MCF 10A DNA re-replication, Hoechst nuclear intensity, 48 h; also: potency is read from the fitted curve at half-maximal effect; % of control where 0% means no effect; nearly all actives have a fitted effect of over 50% in size
# Chronic BCR inh: qHTS Assay to Find Inhibitors of Chronic Active B-Cell Receptor Signaling; Potency, µM (top dose mostly 46.1 µM), inactives show at the top dose activity change, negative = inhibition, hits mostly inhibitors; ABC-DLBCL IkBa-CBG/CBR reporter, luminescence ratio, 4 h; 340,000 tested, 0.05% active; active = well fitted inhibition curve with a large enough effect in the signal ratio, with a control signal flat, not every such curve was filed as active; inconclusive = small, poorly fitted or top-dose-only effect, or effect the other way, or a change in a side signal; the % refers to the signal ratio;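 also: potency is read from the fitted curve at half-maximal effect; plate controls were basal doxycycline-induced cells for no effect and cells given 10 µM MG132 for full effect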
#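 Compounds up to 46 uM were incubated four hours with TMD8 cells whose green CBG68 luciferase is fused to IkappaBalpha; red CBR luminescence normalised the signal, and concentration-effect curves were fitted to fusion, red and ratio data.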
# Starred values were filed as active, the others as inactive; i = inactive; ? = inconclusive; . = no result given; [ ] = remark or other dose. Unless noted, calls follow the shape of the dose curve; as a rule, active = well fitted curve in the direction sought with a large enough effect; inconclusive = small, poorly fitted or top-dose-only effect, or another doubt; inactive = no such curve, though single readings can be large; an effect the other way counts as inactive or inconclusive.
SMILES,TDP1 cell CPT,SW480 rereplic,TDP1 cell noCPT,IL-1B inflam inh,MCF10A rereplic,Chronic BCR inh
O=C(O)CCc1ccc(-c2ccccc2)n1-c1cccc(Br)c1,-7.8%,.,-11.1%,.,.,.
CC1=Nc2ccccc2/C1=C/c1nc(-c2ccc(C)s2)oc1O,?,4.2%,?,28.0,3.2%,-4.1%
O=C(c1cnn2c1NC(c1ccco1)CC2C(F)(F)F)N1CCN(c2cccc(Cl)c2)CC1 (centres undefined),16.4µM*,?,8.2µM*,-12.0,7.31µM*,?
COc1ccc(-c2coc3c(C)c4oc(=O)c(CC(=O)O)c(C)c4cc23)cc1,-5.1%,-3.4%,-9.8%,5.0,-11.5%,0.0%
CCc1ccc(/C=c2\s/c(=C\C(=O)C(C)(C)C)[nH]c2=O)cc1,?,?,23.1µM*,0.0,?,?
Nc1nc(=O)n(C2OC(CO)C(O)C2O)cc1Cl (centres undefined),?,.,5.17µM*,.,.,.
COc1ccccc1CNC(=O)CCCn1c(=O)c2cccn2c2ccccc21,?,.,29.1µM*,.,.,.
Cc1oc2c(c1C(=O)Nc1ccc(Cl)cc1F)C1=NCCN1C=N2,-25.8%,.,16.4µM*,.,.,.
CC(=O)NC(c1ccco1)c1cc(F)c2cccnc2c1O (centres undefined),.,6.9%[9.22 µM],.,.,?,?
O=C(NCc1ccccc1Cl)C(=O)NCC(c1ccco1)S(=O)(=O)c1cccs1 (centres undefined),?,.,16.4µM*,.,.,-21.9%
c1ccc(-c2nnc(-c3ccccn3)c(-c3ccccn3)n2)nc1,?,-2.8%,?,11.5,0.5%,0.0%
c1ccc(CN2CCN(c3cnc4ccccc4n3)CC2)cc1,-23.5%,-9.7%,?,22.2,3.7%,0.9%
COc1ccc(/C=C/C(=O)NC(=S)Nc2ccccc2C(=O)NC2CCCCC2)cc1,?,4.11µM*,?,-18.7,18.4µM*,-1.1%
COc1ccc(NC(=O)CN(C)C(=O)Cn2cnc3c2c(=O)n(C)c(=O)n3C)cc1,10.6%,?,-15.4%,21.2,5.7%,-2.2%
CC(C)C[C@H](NC(=O)c1[nH]cnc1C(=O)Nc1ccc(Cl)cc1)C(=O)OC(C)(C)C,?,?,?,?,2.4%,0.2%
CN1C[C@H]2CON(C)[C@H]2C[C@H]1c1cccc(-c2ccc(C#N)cc2)c1,-13.5%,-4.1%,-1.8%,17.6,39.4%,.
CCCOCc1ccc(O)c2ncccc12,0.82µM*,5.8µM*,0.581µM*,-8.4,17.6%,?
COc1ccccc1N1CCN(C(=O)Cn2c(=O)n3nc(-c4cccc(F)c4)nc3c3ccccc32)CC1,0.4%,.,-13.0%,.,.,-0.4%
Cn1cc(-c2ccc(C(=O)Nc3cccc(Oc4ccccc4)c3)c3occc23)cn1,0.3%,.,?,10.5,.,.
CS(=O)(=O)c1nc(S(=O)(=O)c2ccc(Cl)cc2)c(NCCCN2CCOCC2)s1,-3.2%,-28.8%,21.5%,0.0,7.8%,-3.9%
O=C1NC[C@H](CCCCN2C[C@H](Cc3ccc(O)cc3)N(CC3CCCCC3)C(=O)C2=O)N(CCc2ccc(O)cc2)C1=O,1.5%,.,-6.4%,9.0,.,.
Cc1cccc(C)c1NC(=S)NC(C)CCc1ccccc1 (centres undefined),?,9.1%,16.4µM*,-1.0,3.8%,-5.4%
COc1cc(OC)cc(C(=O)Nc2cccc(NC(=O)c3cc(OC)cc(OC)c3)n2)c1,?,-5.6%,?,-5.1,6.5%,.
COc1ccccc1C(CNC(=O)c1ccc(-c2ccccc2Cl)o1)N1CCCC1 (centres undefined),23.1µM*,22.5%,18.4µM*,-56.5*,?,?
COc1ccc(CC(=O)Nc2cccnc2)cc1,0.2%,0.4%,0.1%,8.5,2.7%,1.5%
SMILES,TDP1 cell CPT,SW480 rereplic,TDP1 cell noCPT,IL-1B inflam inh,MCF10A rereplic,Chronic BCR inh
Cc1c2c(n3c(nc4ccccc43)c1C#N)N(CCCN(C)C)CC2,-12.5%,9.2µM*,?,-22.4,14.6µM*,?
O=C(NN1C(=O)c2ccccc2NC1c1ccoc1)c1ccc([N+](=O)[O-])cc1 (centres undefined),-17.0%,4.8%,7.8%,?,-9.1%,-23.9%
Cn1cc(S(=O)(=O)N2CCCC2)cc1C(=O)N1CCN(c2cccc(Cl)c2)CC1,?,2.7%,?,-12.0,0.2%,0.5%
Cc1cccc(NC(=O)/C=C/c2ccc(Cl)cc2)n1,?,.,18.4µM*,-2.9,0.2%,?
O=C(CSc1nnc(-c2cccs2)n1Cc1ccccc1)NCc1ccc2c(c1)OCO2,23.1µM*,2.0%,?,-60.6*,6.4%,5.0%
O=C(CN1C(=O)S/C(=C\C=C\c2ccccc2)C1=O)Nc1ccc(O)cc1,?,1.4%,?,-53.8*,2.1%,?
C=C(c1cn(C(C)=O)c2ccccc12)c1cn(C(C)=O)c2ccccc12,23.1µM*,16.0%,?,24.8,8.3%,.
CCn1c(C)c(CS(=O)(=O)c2ccccc2)[nH]c1=O,4.11µM*,8.2µM*,2.91µM*,-6.0,7.31µM*,?
CCOC(=O)C1CCCN(C(=O)c2ccc(S(=O)(=O)N3CCCC3)cc2)C1 (centres undefined),-4.8%,-4.4%,-3.7%,-1.6,-0.1%,-3.7%
Cc1ccc2c(c1)CCCN2C(=O)CCc1nc2ccccc2c(=O)[nH]1,0.461µM*,8.91µM*,?,11.4,?,-8.7%
COc1ccc(CCNC(=O)CSc2cn(Cc3ccccc3)c3ccccc23)cc1OC,?,1.2%,?,50.9,-0.4%,-3.7%
CCOC(=O)C1=C(N)Oc2cc(O)ccc2C1c1ccccc1 (centres undefined),?,22.6%,?,84.1,?,-10.1%
CC(=O)OC1CCC2(C)C(CCC3(C)C2C(=O)C=C2C4CC(C)(C(=O)OCCN5CCCCC5)CCC4(C)CCC23C)C1(C)C (centres undefined),8.3%,.,-7.9%,.,.,.
O=C(Nc1ccccc1)C1=C[C@@H](C2CCCCC2)C[C@@H](OCc2ccc(CO)cc2)O1,18.4µM*,?,23.1µM*,0.0,16.4µM*,?
CC(=O)N1CCN=C1SCc1cccc(F)c1,0.2%,-2.5%,-3.3%,-2.5,0.1%,3.5%
COc1ccc(/C=C/C(=O)N(Cc2ccccc2)c2ccccn2)cc1OC,-1.7%,1.9%,-8.0%,3.4,-5.0%,-0.9%
O=C(O)c1cccc(OS(=O)(=O)c2cc(Br)ccc2Br)c1,-4.5%,-8.9%,1.0%,9.8,-0.7%,?
CCOC(=O)c1cccc(NS(=O)(=O)c2ccc(-c3cnc(C4CC4)o3)cc2)c1,2.31µM*,.,2.59µM*,.,.,.

# Assay outcomes deposited in PubChem by National Center for Advancing Translational Sciences (NCATS).
